# Results as given in PubChem BioAssay (NCATS).
# Values without a mark were called inactive. Records with an inconclusive call do not appear. Entries that show only a call come without a potency. The source made the active and inactive calls. Unless noted, calls follow the shape of the full dose curve.
# Legend:
# [1] = qHTS to identify inhibitors of the type 1 interferon - major histocompatibility complex class I in skeletal muscle: primary screen against the NCATS Mechanism Interrogation Plate v5.0 (MIPE) Libary (AID 1347411; active = well fitted curve in the direction sought with a large enough effect; an effect the other way counts as inactive or inconclusive; also: nearly all actives have a fitted effect of over 65% in size)
# Outline: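 HLA-B HiBit myoblasts, dexamethasone-free medium + 4 ng/ml IFN-b, 24 h compound, 11-pt 1:3 from 46 uM final. Readout: Nano-Glo HiBiT lytic luminescence after 10 min lysis, RT.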
# [2] = Validation qHTS assay for inhibitors of Activation Induced Cytidine Deaminase (AID): UDG Counterscreen signal (AID 1347427; active = well fitted curve in the direction sought with a large enough effect; an effect the other way counts as inactive or inconclusive)
# Outline: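 Fluorescence at 560 nm excitation, 665 nm emission reports UDG signal after 250 mM NaOH (2x) addition and 30 min. Enzymes (AID 1 uM, UDG 2 U/mL, at 4/3x) preincubated 10 min with compound, then 4 h with 4x 250 nM DJC20/DJC23 substrate at room temperature.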
# [3] = Primary qHTS for inhibitors of SARS-S pseudo-typed particle cell entry (AID 1479145); details: outcome: dose series up to 57.1 µM unless noted; also: nearly all actives have a fitted effect of over 45% in size; as to activity change, negative = inhibition: series mostly up to about 57 µM
# [4] = Primary qHTS for Huh7 cytotoxicity: counterscreen for inhibitors of MERS-S pseudotyped particle cell entry (AID 1479147); details: outcome: dose series up to 57.1 µM unless noted
# [5] = target: Single-stranded DNA cytosine deaminase (Homo sapiens) (UniProt Q9GZX7); assay: Validation qHTS assay for inhibitors of Activation Induced Cytidine Deaminase (AID): AID signal (AID 1347429; active = well fitted curve in the direction sought with a large enough effect; an effect the other way counts as inactive or inconclusive)
# Sequence of Single-stranded DNA cytosine deaminase (Homo sapiens) (Q9GZX7 whole entry, looked up): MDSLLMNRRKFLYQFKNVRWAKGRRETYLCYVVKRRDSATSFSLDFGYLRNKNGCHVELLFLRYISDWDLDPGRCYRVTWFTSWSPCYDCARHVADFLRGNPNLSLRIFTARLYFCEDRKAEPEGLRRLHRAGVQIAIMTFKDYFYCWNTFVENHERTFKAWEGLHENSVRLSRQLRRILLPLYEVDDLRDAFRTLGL
# Outline: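 AID+UDG coupled FRET deamination; cpds up to 114 uM final; DJC20/DJC23 substrate, 4 hr RT; NaOH stop, 30 min RT; read Ex 540/Em 590.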
# [6] = qHTS for inhibitors of adenylyl cyclases using a fission yeast platform: a pilot screen against the NCATS LOPAC library (AID 1347410; active = well fitted curve in the direction sought with a large enough effect; an effect the other way counts as inactive or inconclusive)
# Outline: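 S. pombe CHP2027 (AC9-GNAS-PDE4D2) carrying PKA-repressed fbp1-GFP, incubated 18 h at 30C in EMM with LOPAC compounds at up to 57 uM. GFP gain-of-signal read by laser scanning cytometry; DMSO negative control.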
smiles,measurement,setting,value
CCOc1ccccc1-n1c(C(C)N2CCN(C(=O)COc3ccc(Cl)cc3)CC2)nc2ccccc2c1=O (stereo unspecified),outcome,[1],inactive
CCCN(CCC)CCc1c[nH]c2ccc(C(N)=O)cc12,Potency,[2],inactive
CC[C@H](C)[C@H]1O[C@]2(C=C[C@@H]1C)C[C@@H]1C[C@@H](C/C=C(\C)[C@@H](O[C@H]3C[C@H](OC)[C@@H](O[C@H]4C[C@H](OC)[C@@H](O)[C@H](C)O4)[C@H](C)O3)[C@@H](C)/C=C/C=C3\CO[C@@H]4[C@H](O)C(C)=C[C@@H](C(=O)O1)[C@]34O)O2,outcome,[3],inactive
same,outcome,[4],inactive
C=CCN1CC[C@]23c4c5ccc(O)c4O[C@@H]2/C(=N/N=C2\CC[C@@]4(O)C6Cc7ccc(O)c8c7[C@@]4(CCN6CC=C)[C@@H]2O8)CC[C@@]3(O)C1C5,Potency,[2],inactive
O=C(O)c1cc[c]([Hg][Cl])cc1,Potency,[2],inactive
O=[N+]([O-])C(Br)(CO)CO,outcome,[3],inactive
same,outcome,[4],inactive
O=C(C[C@@H]1NCCC[C@H]1O)Cn1cnc2cc(Br)c(Cl)cc2c1=O,outcome,[3],inactive
same,outcome,[4],inactive
CCCCCCC(C)(C)c1ccc([C@@H]2C[C@H](O)CC[C@H]2CCCO)c(O)c1,Potency,[2],inactive
CCCn1c(C)c(C(=O)c2ccc3ccccc3c2)c2ccccc21,Potency,[2],inactive
CC(C)(O)[C@@H]1[C@H]2OC(=O)[C@@H]1[C@]1(O)C[C@H]3O[C@]34C(=O)O[C@H]2[C@]14C,outcome,[3],inactive
same,outcome,[4],inactive
COc1cc(CC(C)N)c(OC)cc1I (stereo unspecified),Potency,[2],inactive
same,Potency,[5],inactive
COc1ccc2c(c1)/C(=C/c1cnc[nH]1)C(=O)N2,Potency,[2],inactive
same,Potency,[5],inactive
COc1ccc2c(c1)c(CCN1CCOCC1)c(C)n2C(=O)c1cccc(Cl)c1Cl,Potency,[2],inactive
same,Potency,[5],inactive
CC(C)CCON=O,outcome,[3],inactive
same,outcome,[4],inactive
COc1cc(C)[nH]c(=O)c1CNC(=O)c1c(C)n([C@H](C)C2CCOCC2)c2ccccc12,outcome,[1],inactive
CN1[C@H]2CC[C@@H]1[C@@H](C(=O)O)[C@@H](OC(=O)c1ccccc1)C2,outcome,[3],inactive
same,outcome,[4],inactive [at 114 µM]
NC(Cc1ccc(N(CCCl)CCCl)cc1)C(=O)O (stereo unspecified),Potency,[2],inactive
CCN(CCCl)Cc1ccccc1Br,Potency,[2],inactive
C[C@]12CC[C@H]3[C@@H](CC[C@@]45O[C@@H]4C(O)=C(C#N)C[C@]35C)[C@@H]1CC[C@@H]2O,outcome,[1],inactive
C[C@]12Cc3cn4c(nc3C=C1CCC1C2CC[C@@]2(C)[C@H]1CC[C@@]2(O)C#N)nc1ccccc14 (stereo partly specified),outcome,[6],inactive
same,Potency,[2],inactive
same,Potency,[5],inactive
CCCCNCC(O)c1ccc(O)cc1 (stereo unspecified),outcome,[3],inactive
same,outcome,[4],inactive
N[C@@H](Cn1ccc(=O)[nH]c1=O)C(=O)O,Potency,[2],inactive
same,Potency,[5],inactive
C[C@@H]1O[C@H](C[N+](C)(C)C)CS1,Potency,[2],inactive
same,Potency,[5],inactive
C/C(O)=C(\C#N)C(=O)Nc1cc(Br)ccc1Br,Potency,[2],inactive
same,Potency,[5],inactive
C[C@@H]1[C@@H]2Cc3ccc(O)cc3[C@@]1(C)CCN2CC1CC1,Potency,[2],inactive
same,Potency,[5],inactive
C=CCN1CCc2cccc3c2[C@H]1Cc1ccc(O)c(O)c1-3,Potency,[2],inactive
CCCCCCCCCC(=O)O[C@H]1CC[C@H]2[C@@H]3CCC4=CC(=O)CC[C@]4(C)[C@H]3CC[C@]12C,outcome,[3],inactive
same,outcome,[4],inactive
N[C@@H](CCl)C(=O)O,Potency,[2],inactive
same,Potency,[5],inactive
CN(N=O)c1cc(O)ccc1O,outcome,[6],inactive
same,Potency,[2],inactive
same,Potency,[5],inactive
CC(C)[C@@]1(NC(=O)[C@@H]2C[C@@H]3c4cccc5[nH]cc(c45)C[C@H]3N(C)C2)O[C@@]2(O)[C@@H]3CCCN3C(=O)[C@H](Cc3ccccc3)N2C1=O,Potency,[2],inactive
C=CCN(C1=NCCN1)c1c(Cl)cccc1Cl,Potency,[2],inactive
same,Potency,[5],inactive
CC1=C2C[C@H]3[C@@H](CC=C4C[C@@H](O)CC[C@@]43C)[C@@H]2CC[C@]12O[C@@H]1C[C@H](C)CN[C@H]1[C@H]2C,outcome,[1],inactive
C=CCN1CC[C@]23c4c5ccc(O)c4O[C@H]2/C(=N/NC(=O)c2ccccc2)CC[C@@]3(O)[C@H]1C5,Potency,[2],inactive
same,Potency,[5],inactive
O=C(OCCN1CCCCC1)C(O)(c1ccccc1)c1ccccc1,outcome,[3],inactive
same,outcome,[4],inactive
COc1ccc2c(c1)[C@@]13CCCC[C@H]1[C@@H](C2)NCC3,Potency,[2],inactive
same,Potency,[5],inactive
C=CC[C@]1(O)CC[C@H]2[C@@H]3CCC4=CCCC[C@@H]4[C@H]3CC[C@@]21C,outcome,[3],inactive [at 114 µM]
same,outcome,[4],inactive [at 114 µM]
CCOc1ccc2c3c1O[C@H]1[C@@H](O)C=C[C@H]4[C@@H](C2)N(C)CC[C@@]341,outcome,[4],inactive
O=P(O)(O)C(Cl)(Cl)P(=O)(O)O,"activity change, negative = inhibition",[3],-10.6% [at 5.34 µM]
same,outcome,[4],inactive [at 5.34 µM]
CCOC(=O)c1ccccc1C(=O)OCC,outcome,[3],inactive
same,outcome,[4],inactive
CCCCCCC(=O)O[C@H]1CC[C@H]2[C@@H]3CC[C@H]4CC(=O)C=C(C)[C@]4(C)[C@H]3CC[C@]12C,outcome,[4],inactive
O=C(NCNC(=O)NC1C(=O)NC(=O)N1CO)NC1C(=O)NC(=O)N1CO (stereo unspecified),outcome,[3],inactive
same,outcome,[4],inactive
CCNC1(c2cccs2)CCCCC1=O (stereo unspecified),outcome,[3],inactive
same,outcome,[4],inactive
CCNCC(O)c1cccc(O)c1 (stereo unspecified),outcome,[4],inactive
COc1cc2c(cc1OC)[C@@]13CCN4CC5=CCO[C@H]6CC(=O)N2[C@H]1[C@H]6[C@H]5C[C@H]43,outcome,[3],inactive
same,outcome,[4],inactive
C[C@@H](CO)NC(=O)[C@@H]1C=C2c3cccc4[nH]cc(c34)C[C@H]2N(C)C1,outcome,[3],inactive
same,outcome,[4],inactive
CCCCC[C@@H](O)C1C(=O)OC(C)[C@H](O)/C=C/C=C/C=C/C=C/C=C(\C)C(O)C(O)C(O)C[C@H](O)C[C@H](O)C[C@H](O)C[C@H](O)C[C@@H]1O (stereo partly specified),outcome,[3],inactive
same,outcome,[4],inactive
CC(N)Cc1ccc(O)cc1 (stereo unspecified),outcome,[3],inactive
same,outcome,[4],inactive
C[N+]1(C)CCCCC1COC(=O)C(O)(c1ccccc1)c1ccccc1 (stereo unspecified),outcome,[3],inactive
same,outcome,[4],inactive
O=C/C=C/c1ccccc1,outcome,[3],inactive
same,outcome,[4],inactive
O=[N+]([O-])c1cc(I)c(O)c(I)c1,outcome,[3],inactive
same,outcome,[4],inactive
CCC1(CC)C(=O)NC(=O)N(C)C1=O,outcome,[4],inactive
O=C(O)C(Cl)(Cl)Cl,outcome,[3],inactive
same,outcome,[4],inactive
CC(=O)O[C@H]1CC[C@H]2[C@@H]3CCC4=CC(=O)CCC4=C3C=C[C@]12C,outcome,[3],inactive
same,outcome,[4],inactive
C[C@]12CC[C@H](OS(=O)(=O)O)CC1=CC[C@@H]1[C@@H]2CC[C@]2(C)C(=O)CC[C@@H]12,outcome,[4],inactive
C/C(=C\c1csc(C)n1)[C@@H]1C[C@@H]2O[C@]2(C)CCC[C@H](C)[C@H](O)[C@@H](C)C(=O)C(C)(C)[C@@H](O)CC(=O)O1,outcome,[3],inactive
same,outcome,[4],inactive
Cc1ccccc1-n1c(CF)nc2ccc(N)cc2c1=O,outcome,[4],inactive
FC(F)OC(F)(F)C(F)Cl (stereo unspecified),outcome,[4],inactive
Cn1sc(Cl)cc1=O,outcome,[3],inactive
same,outcome,[4],inactive
CCN(CC)C(=O)N[C@H]1C[C@@H]2c3cccc4[nH]cc(c34)C[C@H]2N(C)C1,outcome,[4],inactive
CCC1(C)CC(=O)NC(=O)C1,outcome,[3],inactive [at 114 µM]
same,outcome,[4],inactive [at 114 µM]
ClC1C(Cl)C(Cl)C(Cl)C(Cl)C1Cl (stereo unspecified),outcome,[4],inactive
Oc1ccc2c3c1O[C@H]1[C@@H](O)CC[C@@]4(O)[C@@H](C2)N(CC2CCC2)CC[C@]314,outcome,[4],inactive
CC1CCC(C(C)C)C(OC(=O)c2ccccc2N)C1 (stereo unspecified),outcome,[3],inactive
same,outcome,[4],inactive
C[C@]12CCC(=O)C=C1C=C[C@@H]1[C@@H]2CC[C@@]2(C)[C@H]1CC[C@@]2(O)CCC(=O)O,outcome,[4],inactive
CCCC(=O)OC(C(Cl)(Cl)Cl)P(=O)(OC)OC (stereo unspecified),outcome,[4],inactive
CCC1C(C)=NN=C(c2ccc(OC)c(OC)c2)c2cc(OC)c(OC)cc21 (stereo unspecified),outcome,[3],inactive
same,outcome,[4],inactive
CC[C@H]1CN2CC[C@H]1C[C@@H]2[C@@H](O)c1ccnc2ccc(OC)cc12,outcome,[4],inactive
O=S(=O)(O)c1cc(O)ccc1O,outcome,[3],inactive
same,outcome,[4],inactive
CC[N+](C)(CC)CCOC(=O)C(O)(c1ccccc1)c1ccccc1,outcome,[3],inactive
same,outcome,[4],inactive
O=[N+]([O-])c1ccccc1,outcome,[3],inactive
same,outcome,[4],inactive
O=c1[nH]cc(N(CCCl)CCCl)c(=O)[nH]1,outcome,[3],inactive [at 114 µM]
same,outcome,[4],inactive [at 114 µM]
CC(C)CCC(=O)O[C@H]1CC[C@H]2[C@@H]3CCC4=CC(=O)CC[C@]4(C)[C@H]3CC[C@]12C,outcome,[3],inactive
same,outcome,[4],inactive
CCC(=O)O[C@@](Cc1ccccc1)(c1ccccc1)[C@@H](C)CN(C)C,outcome,[4],inactive
C[C@]12CC[C@H]3[C@@H](CCC4=C(O)C(=O)CC[C@@H]43)[C@@H]1CC[C@@H]2OC(=O)CCC1CCCC1,outcome,[4],inactive
c1ccc2sc(SNC3CCCCC3)nc2c1,outcome,[3],inactive
same,outcome,[4],inactive
C[C@@H]([C@H](O)c1ccccc1)N(C)C,outcome,[3],inactive
same,outcome,[4],inactive
